The source holds several records for some structures; these can differ, active in one and inactive in another. Active and inactive are the calls of the source. How the source made its calls: active means hit-call score of the fitted dose curve at least 0.9, where 1 is the maximum; inactive means score below 0.9.
Tested on: not listed separately
Assay: ATG_CRE_CIS: Attagene CIS-FACTORIAL HepG2 Assay for human cAMP Responsive Element (CRE) binding protein 3 (AID 2282926)
Conditions: HepG2 CRE cis-reporter, Attagene multiplexed mRNA; actives raise or lower the signal
Summary of the method: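 Transfected HepG2 were treated for 24 hours, then RNA was extracted and reporter cDNA amplified with sequence-specific primers. Labelled fragments were separated by capillary electrophoresis, and the CRE signal was fitted bidirectionally with DMSO as baseline.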

Row | SMILES | outcome | AC50
1 | CCCCCCCC(OC)OC | inactive | 
2 | Cc1cc(C(=C2C=CC(=Nc3ccc(S(=O)(=O)O)cc3)C=C2)c2ccc(Nc3ccc(S(=O)(=O)O)cc3)cc2)cc(S(=O)(=O)O)c1N | inactive | 
3 | Clc1ccc(Nc2nnc(Cc3ccncc3)c3ccccc23)cc1 | inactive | 
4 | Cc1ccc2ccc3ccc(C)cc3c2c1 | inactive | 
5 | OCC1CCC(CO)CC1 (centres undefined) | inactive | 
6 | O=S(=O)(O)c1ccccc1 | inactive | 
7 | CCOC=O | inactive | 
8 | OCCN1CN(CCO)CN(CCO)C1 |  | 145 µM (active)
9 | O=C1OC2(c3ccccc31)c1cc(I)c(O)c(I)c1Oc1c2cc(I)c(O)c1I | inactive | 
10 | O=c1cc(-c2ccccc2)oc2ccc3ccccc3c12 | inactive | 
11 | O=C1Cc2ccccc2N1c1c(Cl)cccc1Cl | inactive | 
12 | Oc1ccc(Cc2ccccc2O)cc1 | inactive | 
13 | Oc1c(Cl)ccc(Cl)c1Cl | inactive | 
14 | C=CCOCC(CO)(CO)CO | inactive | 
15 | C=CC(C)(CCC=C(C)C)OC(C)=O (centres undefined) | inactive | 
16 | c1cnc2c(c1)ccc1cccnc12 | inactive | 
17 | O=C(F)C(F)(F)C(F)(F)C(F)(F)C(=O)F | inactive | 
18 | c1cc2cccc3c4cccc5cccc(c(c1)c23)c54 | inactive | 
19 | O=P(O)(O)CCC(F)(F)C(F)(F)C(F)(F)C(F)(F)C(F)(F)C(F)(F)F | inactive | 

Row | SMILES | outcome | AC50
20 | FC(F)(F)C(F)(F)C(F)(F)C(F)(F)I | inactive | 
21 | CCCCCCOC(=O)c1ccc(O)cc1 |  | 44.2 µM (active)
22 | Nc1ccc(O)c(C(=O)O)c1 | inactive | 
23 | CC(C)(O)C(=O)c1ccccc1 | inactive | 
24 | CC1CCC(C(=O)O)CC1 (centres undefined) | inactive | 
25 | O=C(Nc1ccc(Cl)c(Cl)c1)c1cc(Cl)cc(Cl)c1O | inactive | 
26 | Cc1ccc(C(=O)c2ccccc2)cc1 | inactive | 
27 | CCCCCCCCCC=CCC1CC(=O)OC1=O (centres undefined) | inactive | 
28 | CCO[Si](C)(C)OCC | inactive | 
29 | CC(=O)Nc1ccc(S(N)(=O)=O)cc1 | inactive | 
30 | COc1cccc(O)c1 | inactive | 
31 | Cn1sccc1=O |  | 154 µM (active)
32 | c1ccc2c(c1)CCC2 | inactive | 
33 | Cc1ccccc1C(OCCN(C)C)c1ccccc1 (centres undefined) | inactive | 
34 | CC1=NN(c2ccccc2)C(=O)C1 | inactive | 
35 | O=C(O)C(=O)O | inactive | 
36 | CCOC(C)=O | inactive | 
37 | O=C1OC(=O)C(F)(F)C1(F)F | inactive | 
38 | CCCCCCCCCCCC | inactive | 

Molecular target: CCAAT/enhancer-binding protein beta (Homo sapiens) (UniProt P17676)
Assay: ATG_C_EBP_CIS: Attagene CIS-FACTORIAL HepG2 Assay for human CCAAT/Enhancer Binding Protein (C/EBP) beta (AID 2282927)
Conditions: HepG2 Attagene cis-factorial transcription factor reporter; actives raise or lower the signal
Summary of the method: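 Endogenous C/EBPb-driven reporter transcripts measured in transfected human HepG2 cells at 24 h via RT-PCR and capillary electrophoresis of labelled fragments. Activity fitted in both directions relative to DMSO baseline.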

CCAAT/enhancer-binding protein beta (Homo sapiens), sequence (P17676 whole entry, looked up): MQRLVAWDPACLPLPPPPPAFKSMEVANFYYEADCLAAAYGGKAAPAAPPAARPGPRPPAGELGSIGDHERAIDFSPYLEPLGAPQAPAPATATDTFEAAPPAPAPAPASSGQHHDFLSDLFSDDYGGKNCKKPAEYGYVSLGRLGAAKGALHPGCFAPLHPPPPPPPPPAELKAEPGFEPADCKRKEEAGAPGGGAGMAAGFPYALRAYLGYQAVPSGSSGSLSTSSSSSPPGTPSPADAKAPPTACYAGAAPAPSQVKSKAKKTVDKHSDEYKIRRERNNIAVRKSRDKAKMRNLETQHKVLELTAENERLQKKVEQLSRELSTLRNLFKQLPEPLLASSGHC

Row | SMILES | outcome | AC50
39 | CCCCCCCC(OC)OC | inactive | 
40 | Cc1cc(C(=C2C=CC(=Nc3ccc(S(=O)(=O)O)cc3)C=C2)c2ccc(Nc3ccc(S(=O)(=O)O)cc3)cc2)cc(S(=O)(=O)O)c1N | inactive | 
41 | Clc1ccc(Nc2nnc(Cc3ccncc3)c3ccccc23)cc1 | inactive | 
42 | Cc1ccc2ccc3ccc(C)cc3c2c1 | inactive | 
43 | OCC1CCC(CO)CC1 (centres undefined) | inactive | 
44 | O=S(=O)(O)c1ccccc1 | inactive | 
45 | CCOC=O | inactive | 
46 | OCCN1CN(CCO)CN(CCO)C1 | inactive | 
47 | O=C1OC2(c3ccccc31)c1cc(I)c(O)c(I)c1Oc1c2cc(I)c(O)c1I | inactive | 
48 | O=c1cc(-c2ccccc2)oc2ccc3ccccc3c12 | inactive | 
49 | O=C1Cc2ccccc2N1c1c(Cl)cccc1Cl | inactive | 
50 | Oc1ccc(Cc2ccccc2O)cc1 | inactive | 
51 | Oc1c(Cl)ccc(Cl)c1Cl | inactive | 
52 | C=CCOCC(CO)(CO)CO | inactive | 
53 | C=CC(C)(CCC=C(C)C)OC(C)=O (centres undefined) | inactive | 
54 | c1cnc2c(c1)ccc1cccnc12 | inactive | 
55 | O=C(F)C(F)(F)C(F)(F)C(F)(F)C(=O)F | inactive | 
56 | c1cc2cccc3c4cccc5cccc(c(c1)c23)c54 | inactive | 
57 | O=P(O)(O)CCC(F)(F)C(F)(F)C(F)(F)C(F)(F)C(F)(F)C(F)(F)F | inactive | 

Row | SMILES | outcome | AC50
58 | FC(F)(F)C(F)(F)C(F)(F)C(F)(F)I | inactive | 
59 | CCCCCCOC(=O)c1ccc(O)cc1 | inactive | 
60 | Nc1ccc(O)c(C(=O)O)c1 | inactive | 
61 | CC(C)(O)C(=O)c1ccccc1 | inactive | 
62 | CC1CCC(C(=O)O)CC1 (centres undefined) | inactive | 
63 | O=C(Nc1ccc(Cl)c(Cl)c1)c1cc(Cl)cc(Cl)c1O | inactive | 
64 | Cc1ccc(C(=O)c2ccccc2)cc1 | inactive | 
65 | CCCCCCCCCC=CCC1CC(=O)OC1=O (centres undefined) | inactive | 
66 | CCO[Si](C)(C)OCC | inactive | 
67 | CC(=O)Nc1ccc(S(N)(=O)=O)cc1 | inactive | 
68 | COc1cccc(O)c1 | inactive | 
69 | Cn1sccc1=O |  | 161 µM (active)
70 | c1ccc2c(c1)CCC2 | inactive | 
71 | Cc1ccccc1C(OCCN(C)C)c1ccccc1 (centres undefined) | inactive | 
72 | CC1=NN(c2ccccc2)C(=O)C1 | inactive | 
73 | O=C(O)C(=O)O | inactive | 
74 | CCOC(C)=O | inactive | 
75 | O=C1OC(=O)C(F)(F)C1(F)F | inactive | 
76 | CCCCCCCCCCCC | inactive | 

Tested on: not listed separately
Assay: ATG_CMV_CIS: Attagene CIS-FACTORIAL HepG2 Assay for human CMV (Internal Marker) (AID 2282928);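 further: endpoint acts as a background internal control marker rather than a target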
Conditions: HepG2 CMV promoter reporter, transcription factor profiling; actives raise or lower the signal
Summary of the method: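 After transient transfection of HepG2 with reporter transcription units driven by cis-regulatory promoters, cells receive test chemical for 24 h. Labeled reporter amplicons, digested with HpaI, are sized and quantified by capillary electrophoresis against DMSO.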

Row | SMILES | outcome | AC50
77 | O=c1cc(-c2ccccc2)oc2ccc3ccccc3c12 | inactive | 
78 | CCCCCCCCCC=CCC1CC(=O)OC1=O (centres undefined) |  | 66.8 µM (active)
79 | CC1=NN(c2ccccc2)C(=O)C1 | inactive | 
80 | CCOC(C)=O | inactive | 

Tested on: not listed separately
Assay: ATG_DR4_LXR_CIS: Attagene CIS-FACTORIAL HepG2 Assay for human Liver X Receptor (LXR), DR4 submotif (AID 2282929)
Conditions: HepG2 Attagene DR4 cis-reporter, mRNA transcription; AC50: actives raise or lower the signal unless noted; outcome: actives raise or lower the signal unless noted
Summary of the method: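 HepG2, transient MRTU transfection, cis-element (DR4) promoter; 24 h compound exposure; total RNA → oligo(dT) RT → PCR → 6-FAM primer extension → HpaI cut → CE. Gain/loss vs DMSO, bidirectional fit.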

Row | SMILES | outcome | AC50
81 | CCCCCCCC(OC)OC | inactive | 
82 | Cc1cc(C(=C2C=CC(=Nc3ccc(S(=O)(=O)O)cc3)C=C2)c2ccc(Nc3ccc(S(=O)(=O)O)cc3)cc2)cc(S(=O)(=O)O)c1N | inactive | 
83 | Clc1ccc(Nc2nnc(Cc3ccncc3)c3ccccc23)cc1 | inactive | 
84 | Cc1ccc2ccc3ccc(C)cc3c2c1 | inactive | 
85 | OCC1CCC(CO)CC1 (centres undefined) | inactive | 
86 | O=S(=O)(O)c1ccccc1 | inactive | 
87 | CCOC=O | inactive | 
88 | OCCN1CN(CCO)CN(CCO)C1 |  | 63.4 µM (active)
89 | O=C1OC2(c3ccccc31)c1cc(I)c(O)c(I)c1Oc1c2cc(I)c(O)c1I | inactive | 
90 | O=c1cc(-c2ccccc2)oc2ccc3ccccc3c12 | inactive | 
91 | O=C1Cc2ccccc2N1c1c(Cl)cccc1Cl |  | 66.4 µM (active)
92 | Oc1ccc(Cc2ccccc2O)cc1 | inactive | 
93 | Oc1c(Cl)ccc(Cl)c1Cl | inactive | 
94 | C=CCOCC(CO)(CO)CO | inactive | 
95 | C=CC(C)(CCC=C(C)C)OC(C)=O (centres undefined) | inactive | 
96 | c1cnc2c(c1)ccc1cccnc12 | inactive | 
97 | O=C(F)C(F)(F)C(F)(F)C(F)(F)C(=O)F | inactive | 
98 | c1cc2cccc3c4cccc5cccc(c(c1)c23)c54 | inactive | 
99 | O=P(O)(O)CCC(F)(F)C(F)(F)C(F)(F)C(F)(F)C(F)(F)C(F)(F)F | inactive | 

Row | SMILES | outcome | AC50
100 | FC(F)(F)C(F)(F)C(F)(F)C(F)(F)I | inactive | 
101 | CCCCCCOC(=O)c1ccc(O)cc1 |  | 41.8 µM (active)
102 | Nc1ccc(O)c(C(=O)O)c1 | inactive | 
103 | CC(C)(O)C(=O)c1ccccc1 | inactive | 
104 | CC1CCC(C(=O)O)CC1 (centres undefined) | inactive | 
105 | O=C(Nc1ccc(Cl)c(Cl)c1)c1cc(Cl)cc(Cl)c1O |  | 28.6 µM (active)
106 | Cc1ccc(C(=O)c2ccccc2)cc1 | inactive | 
107 | CCCCCCCCCC=CCC1CC(=O)OC1=O (centres undefined) | inactive | 
108 | CCO[Si](C)(C)OCC | inactive | 
109 | CC(=O)Nc1ccc(S(N)(=O)=O)cc1 | inactive | 
110 | COc1cccc(O)c1 | inactive | 
111 | Cn1sccc1=O |  | 74.2 µM (active)
112 | c1ccc2c(c1)CCC2 | inactive | 
113 | Cc1ccccc1C(OCCN(C)C)c1ccccc1 (centres undefined) | inactive | 135 µM (active)
114 | CC1=NN(c2ccccc2)C(=O)C1 | inactive | 
115 | O=C(O)C(=O)O | inactive | 
116 | CCOC(C)=O | inactive | 
117 | O=C1OC(=O)C(F)(F)C1(F)F | inactive | 
118 | CCCCCCCCCCCC | inactive | 

From PubChem BioAssay (EPA / NIEHS)
